The supplement of paper PMC10681739

The sequences below were run against T1, ETS1 (UniProt P14921) (assay: ETS1 binding intensity (PBM fluorescence) in presence of RUNX1, normalised to ETS1-only experiment (arbitrary fluorescence units); higher = stronger binding). Conditions: ETS1 concentration 1 nM; RUNX1 concentration 25 nM.
T1 sequence: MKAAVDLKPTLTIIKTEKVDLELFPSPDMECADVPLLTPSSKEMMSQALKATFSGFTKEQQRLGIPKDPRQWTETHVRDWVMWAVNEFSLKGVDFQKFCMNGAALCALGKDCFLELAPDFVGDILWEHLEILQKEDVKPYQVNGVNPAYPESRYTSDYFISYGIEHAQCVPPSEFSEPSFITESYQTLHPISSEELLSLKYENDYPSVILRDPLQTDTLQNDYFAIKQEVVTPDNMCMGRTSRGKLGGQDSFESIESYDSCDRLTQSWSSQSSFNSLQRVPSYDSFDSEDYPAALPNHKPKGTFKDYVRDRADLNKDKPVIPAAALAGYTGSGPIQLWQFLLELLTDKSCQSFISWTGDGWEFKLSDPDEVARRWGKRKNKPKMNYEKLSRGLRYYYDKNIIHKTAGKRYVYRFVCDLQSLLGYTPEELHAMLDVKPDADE
Protocol: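 Cooperative genomic-context PBM: 36-bp genomic probes with neighbouring ETS1 and RUNX1 sites, double-stranded on Agilent 4x180k arrays. Full-length recombinant human ETS1 (1 nM) was incubated alone or with RUNX1 (25 nM) and detected with anti-ETS1 antibody plus Alexa488 secondary. Value is the median fluorescence intensity over 4 replicate spots; the ETS1+RUNX1 data were normalised to the ETS1-only data using probes without RUNX1 sites. The 36-bp variable region sits on the array probe with constant linker/primer flanks that are not printed.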
CTCTTCTTCAGGGTTTCCTGTGGGTACACTGAGAAC showed an ETS1 binding intensity of 602. For CGGTCAGGTCGCAGGAAACCACAGCGGCAGCGCGGC, the ETS1 binding intensity was 1870. ATTACATCCGGGCTCCGCGACACGCCCGAACCACAA gave an ETS1 binding intensity of 427. Work on AAACCCCAAACAGGAAGTGGTAAAGCAACCTGCATC yielded an ETS1 binding intensity of 16400. In the case of CCTGTTTCCTGCCATCTGCCCTTCCTTTGTGGTCAA, the ETS1 binding intensity is reported as 1260. With ACCAGCAACGGAAATCAGATCTCTTGTGGTTATTAT the ETS1 binding intensity was 7160. ACGGACAGAATTTCCTCCCCCGTCACCACAGCGACC showed an ETS1 binding intensity of 728. ACAAGGACTTCCGCCTCCCTGCGGTCCCTCCCCTAC showed an ETS1 binding intensity of 1380. CTGCTAGCGGAAGCAGCCAAGCCCACAGGCTCCAGG showed an ETS1 binding intensity of 1140. With AGCCAACAGGAAGCTGCAGAGACTAAACCACAGCAA the ETS1 binding intensity was 4930. Work on AGATTTTGTCTTCCTGTTGTGGCAACATCTGTAGAA yielded an ETS1 binding intensity of 406. In the case of GCTTTGCAGTTTCCTCTGTGGAACACCACACACAGT, the ETS1 binding intensity is reported as 494. CCTGACTTCCTCCTCCCCCTCCCGCCACAATTCCGC was tested, and the ETS1 binding intensity was 1620. For GACTTGGGGGAAGTGGCTTGGTTTGCGTGGTTTCTC, the ETS1 binding intensity was 546. Sequence TCAGGGTCAGCAGGAGGAAACCACGCACTACATGCT has an ETS1 binding intensity of 451. Sequence ATGCCTGTAGGAGGATGTGGTTTCTACACAACTCTG has an ETS1 binding intensity of 5640. For TACAGCCAGGAAATGGGGAGGGTGCTGCGGGCGGCA, the ETS1 binding intensity was 1680. With GACGGGATGTAGGTTTTCAGCCGTGGCCACAGGAGA the ETS1 binding intensity was 559. Work on AGTCCTGCCCACTTCCTGCCGCAAGAGAAATCCACT yielded an ETS1 binding intensity of 3260. Work on TAAACGTCAGCTTCCTTTGTGGCTTACCCTCCCGCC yielded an ETS1 binding intensity of 582. GCCCCCATGCTTCCTGTTGTGGGAGATGAAGTGTGG gave an ETS1 binding intensity of 1710. For AAAGAGAAAGGAAACAAAGTATAGCACCACAGTGAG, the ETS1 binding intensity was 554. Work on TCCCCTCTCCCCATCCGCCCGAGACCACAGCCACTC yielded an ETS1 binding intensity of 495. GTGTTGGGTGGCTTCCTGCGGCGTTTCCACTCTCGC showed an ETS1 binding intensity of 504. CTTGCCACACTTCCTCTTGTTTTGAACCACTATATT showed an ETS1 binding intensity of 641. CTCCGCCTTTCACTTCCTAGTAACCGCCCTCCCTTG was tested, and the ETS1 binding intensity was 647. GCGCCCCGCTTCCGGGGCCGCCCTAAACCGCGGCCG showed an ETS1 binding intensity of 2870. For AGGCTTCCGGCCACGCCCCCTTCCCGCGGTTGCTAG, the ETS1 binding intensity was 1140. TTCTATCCTGCCTTGCATGTCTTTAACCACACTGAG was tested, and the ETS1 binding intensity was 489. In the case of GCCCGCGGCTCCGGAAGCGGCTGCGGCCCCGACCGG, the ETS1 binding intensity is reported as 3860. Sequence TGTCCGGGCAGGAAGGGGTGCTCTGTGGGCTTGGAG has an ETS1 binding intensity of 1050. Work on TACACTCCCACATCCGCTGCGGCGCAACTCACAACA yielded an ETS1 binding intensity of 1260. With GTTGGGAGGCGCACATCCGGCGGTTACCCGGTGCTT the ETS1 binding intensity was 3090. With CCAGATTAGGAAACCCACCCGGCCCACAAAAAGCGG the ETS1 binding intensity was 302. For CGGCGCTCGCGGAAGTGCCGCGGTGCCTGCTCTGCA, the ETS1 binding intensity was 759. TGAGGAGAGCGAGGAAGTGGTTTTCTCTTCGCACAG gave an ETS1 binding intensity of 1080. Sequence AGGCAGGGAAGTGGCGCAGAGGAGACCACAGGACAC has an ETS1 binding intensity of 803. Work on CTGCCTTGCTTTTCCGGTCGCCGCGGTCCTCTGCGC yielded an ETS1 binding intensity of 2110. Sequence CCCTTGCCAGAGGAAGCCACTGCCACCGCAGAAGCA has an ETS1 binding intensity of 1740. Sequence CCTTTACGTTTTCCTGTTGCGGGTTCTATCGCTCTG has an ETS1 binding intensity of 592.
